The source of these data is PubChem BioAssay (NCATS).

SMILES strings stand for the structures. Results filed as inconclusive are left out. The source made the active and inactive calls. Unless noted, calls follow the shape of the dose curve; as a rule, active = well fitted curve in the direction sought with a large enough effect; inconclusive = small, poorly fitted or top-dose-only effect, or another doubt; inactive = no such curve, though single readings can be large; an effect the other way counts as inactive or inconclusive.

A short description of assay [1]: Cellular Toxicity (caspase-3) N2a (AID 665).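 Also: compound exposure lasted 16 h at 37 °C before readout.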 The method, boiled down:
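Mouse N2a neuroblastoma cells, 1500 per well, treated 16 h at 37 °C in complete medium; caspase-3/7 activity by Caspase-Glo luminescence after 1 h. Normalized to DMSO and 10 uM staurosporine; AC50 from Hill fits.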

The nature of assay [2]: Cellular Toxicity (caspase-3) NIH 3T3 (AID 666).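 Also: caspase signal read after 16 h compound exposure.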 The method, boiled down:
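Mouse NIH 3T3 fibroblasts (1000/well) treated 16 h at 37 C; caspase-3/7 activity measured by Caspase-Glo 3/7 luminescence after 20 min. Normalized to DMSO and 100 uM tamoxifen; AC50 from Hill fits.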

Assay [3] is described as follows: Cellular Toxicity (caspase-3) Renal Proximal Tubule (AID 667).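 Also: cells exposed to compound for 16 hours at 37 °C before detection.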 The procedure, abridged:
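In qHTS format, rat primary proximal tubule cells seeded at 1000 per well are exposed to compounds for 16 hours at 37 °C. An increase in Caspase-Glo 3/7 luminescence indicates caspase activation.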

The target of assay [4] is Cytochrome P450 3A4 (Homo sapiens) (UniProt P08684). The assay can be described thus: qHTS Assay for Inhibitors and Substrates of Cytochrome P450 3A4 (AID 884). Also: nearly all actives have a fitted effect of over 50% in size. The procedure, abridged: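 20 nM human CYP3A4 with 25 uM Luciferin-PPXE (at KM) in 200 mM KPO4, preincubated 10 min with compound; NADPH regeneration started a 60 min RT reaction. Luciferin detected by luminescence, normalized to 57 uM ketoconazole as full inhibition.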
Chain of Cytochrome P450 3A4 (Homo sapiens) (P08684 whole entry, looked up): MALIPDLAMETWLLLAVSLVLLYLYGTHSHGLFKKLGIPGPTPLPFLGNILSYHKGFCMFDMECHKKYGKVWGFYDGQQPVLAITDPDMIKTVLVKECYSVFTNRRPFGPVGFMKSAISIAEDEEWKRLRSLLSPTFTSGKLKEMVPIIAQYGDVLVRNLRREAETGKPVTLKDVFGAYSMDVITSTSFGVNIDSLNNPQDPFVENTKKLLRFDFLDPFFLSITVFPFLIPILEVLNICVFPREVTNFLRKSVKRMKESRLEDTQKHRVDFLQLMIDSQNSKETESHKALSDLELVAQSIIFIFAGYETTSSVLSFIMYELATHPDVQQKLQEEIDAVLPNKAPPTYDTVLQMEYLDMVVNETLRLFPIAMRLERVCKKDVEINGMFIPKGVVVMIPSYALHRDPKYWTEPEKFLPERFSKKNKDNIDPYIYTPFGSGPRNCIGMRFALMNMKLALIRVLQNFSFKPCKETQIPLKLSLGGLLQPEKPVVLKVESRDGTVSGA
(Quantitative high-throughput screening tests each substance at several concentrations.)

Assay [5] can be described thus: Cell Viability - LYMP2-001 (AID 921). Also: series mostly up to about 92 µM; nearly all actives have a fitted effect of over 70% in size. The procedure, abridged:
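qHTS, 1536-well; lymphoblastoid cells, 24 hr compound, 37 C; ATP by CellTiter-Glo, 30 min RT; luminescence; Hill-fit AC50.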

The nature of assay [6]: Confirmation and Secondary Assay for Modulators of Hemoglobin Beta Chain Splicing at IVS2 705 locus (AID 930).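 Also: HeLa cells stably expressing the EGFP-705 splicing reporter; series mostly up to about 46 µM.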 The method, boiled down: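 Assay measures total GFP intensity per well in HeLa EGFP-705 cells after 2 days with compound; mis-splicing normally truncates EGFP, so fluorescence indicates corrected splicing.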
The nature of assay [7]: MultiTox-Fluor Cytotoxicity Assay - LYMP1-001 - Dead Cells (AID 946). The procedure, abridged:
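Cytotoxicity as increased dead-cell protease fluorescence (bis-AAF-R110, 485/520 nm), read 60 min after MultiTox-Fluor reagent. Human lymphoblastoid line exposed 16 h; Hill-fitted AC50, with DMSO as 0% and 15 uM tetraoctylammonium bromide as 100%.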

Assay [8] can be described thus: MultiTox-Fluor Cytotoxicity Assay - LYMP1-001 - Live Cells (AID 947).
For assay [9], the target named is Guanine nucleotide-binding protein G(i) subunit alpha-1 (Homo sapiens) (UniProt P63096). Nature of the assay: qHTS Assay for Inhibitors of RGS12 GoLoco Motif Activity (Green Fluorophore) (AID 879).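 Also: negative values mean loss of peptide binding seen as reduced polarization.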 The method, boiled down:
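Fluorescence polarization assay: 50 nM Gαi1 with 10 nM FITC-labeled RGS12 GoLoco peptide in 10 mM Tris pH 7.5, 150 mM NaCl, 0.1 mM GDP, 0.05% NP40, 10 min at room temperature with compound.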

Assay [10] has as its target Cytochrome P450 3A4 (Homo sapiens) (UniProt P08684). Nature of the assay: qHTS Assay for Activators of Cytochrome P450 3A4 (AID 885). Also: nearly all actives have a fitted effect of over 65% in size. The method, boiled down:
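Signal was normalized against complete inhibition by 57 uM ketoconazole. The reaction used 20nM CYP3A4 with 25uM Luciferin-PPXE, 10-min compound preincubation and a 60-min NADPH-supported step at RT.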

In assay [11] the target is Cytochrome P450 2D6 (Homo sapiens) (UniProt P10635). Nature of the assay: qHTS Assay for Inhibitors and Substrates of Cytochrome P450 2D6 (AID 891). Also: potency is read from the fitted curve at half-maximal effect; nearly all actives have a fitted effect of over 60% in size. The procedure, abridged: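 Human CYP2D6 (5 nM) with 30 uM Luciferin-ME EGE (at Km) in 100 mM KPO4, compound preincubated 10 min, then NADPH regeneration system for 60 min at room temperature. Luciferin read by luminescence; normalized to 1.43 uM quinidine.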
Chain of Cytochrome P450 2D6 (Homo sapiens) (P10635 whole entry, looked up): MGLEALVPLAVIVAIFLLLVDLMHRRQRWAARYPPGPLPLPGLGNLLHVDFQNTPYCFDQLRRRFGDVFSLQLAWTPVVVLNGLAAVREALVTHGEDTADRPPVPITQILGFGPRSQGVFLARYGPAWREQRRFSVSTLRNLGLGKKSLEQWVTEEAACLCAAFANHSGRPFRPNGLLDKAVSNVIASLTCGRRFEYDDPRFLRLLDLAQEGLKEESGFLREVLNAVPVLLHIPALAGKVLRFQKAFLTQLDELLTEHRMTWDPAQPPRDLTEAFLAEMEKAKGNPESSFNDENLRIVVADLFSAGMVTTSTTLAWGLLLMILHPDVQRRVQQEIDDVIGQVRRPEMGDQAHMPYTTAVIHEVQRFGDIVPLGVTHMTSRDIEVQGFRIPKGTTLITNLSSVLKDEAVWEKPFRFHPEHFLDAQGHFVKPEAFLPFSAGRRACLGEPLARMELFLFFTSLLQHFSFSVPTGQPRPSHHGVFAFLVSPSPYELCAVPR

Assay [12] is described as follows: qHTS Assay for Identification of Small Molecule Antagonists for NFkB Signaling Pathway (AID 895; active = well fitted inhibition curve with a large enough effect in the signal ratio, with a control signal flat, not every such curve was filed as active; the % refers to the signal ratio; also: potency is read from the fitted curve at half-maximal effect). The method, boiled down: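 ME-180 NFkB-bla cells (beta-lactamase under NFkB response element), plated overnight, treated with compound then 10 pM TNF alpha (about EC50) for 5 hrs at 37 C. LiveBLAzer FRET read at 460/530 nm emission, 405 nm excitation.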
A short description of assay [13]: qHTS Assay for Identification of Small Molecule Antagonists for Thrombopoietin (TPO) Signaling Pathway (AID 918). Also: potency is read from the fitted curve at half-maximal effect; nearly all actives have a fitted effect of over 60% in size. The conditions noted are these: TPO-dependent cell signaling reporter, antagonist mode. The method, boiled down:
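Murine Ba/F3 cells expressing human TPO receptor and a Glycoprotein IIb promoter-luciferase reporter, IL-3-starved overnight, treated with compound plus TPO at EC50 (26 pM final). After 24 h at 37 C, luminescence read to detect inhibitors.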

In assay [14] the target is Muscarinic acetylcholine receptor M1 (Rattus norvegicus) (UniProt P08482). Nature of the assay: qHTS Assay for Antagonists of Acetylcholine Muscarinic M1 Receptor: Measurement of IP-One Response (AID 944). Also: nearly all actives have a fitted effect of over 75% in size. Also: potency is read from the fitted curve at half-maximal effect. The method, boiled down: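 CHO cells stably expressing rat M1, pretreated 10 min with compound, then stimulated 30 min with carbachol at EC80 (200 nM) in LiCl-containing buffer pH 7.4; IP1 accumulation read by HTRF competition (665/620 nm).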
Chain of Muscarinic acetylcholine receptor M1 (Rattus norvegicus) (P08482 whole entry, looked up): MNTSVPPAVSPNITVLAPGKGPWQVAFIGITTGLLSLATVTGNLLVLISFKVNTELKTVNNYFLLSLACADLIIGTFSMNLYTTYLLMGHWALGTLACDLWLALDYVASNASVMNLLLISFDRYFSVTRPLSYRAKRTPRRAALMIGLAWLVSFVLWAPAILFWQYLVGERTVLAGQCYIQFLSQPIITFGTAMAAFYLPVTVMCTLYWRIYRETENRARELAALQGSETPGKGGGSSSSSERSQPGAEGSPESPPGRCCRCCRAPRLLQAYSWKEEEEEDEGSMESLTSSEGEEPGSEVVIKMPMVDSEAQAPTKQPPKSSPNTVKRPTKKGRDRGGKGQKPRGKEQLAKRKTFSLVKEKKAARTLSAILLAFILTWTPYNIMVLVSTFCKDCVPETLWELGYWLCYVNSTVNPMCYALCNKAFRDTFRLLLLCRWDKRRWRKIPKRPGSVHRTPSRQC

The target in assay [15] is Pyruvate kinase (Leishmania mexicana) (UniProt Q27686). The assay can be described thus: qHTS Validation Assay for Inhibitors of Leishmania Mexicana Pyruvate Kinase (AID 945). The procedure, abridged:
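Pyruvate kinase activity of E451W LmPYK (0.2 nM) was followed as ATP output after 1 h at room temperature with 0.5 mM PEP and 0.1 mM ADP, detected by PKLight luminescence.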

Assay [16] addresses Cytochrome P450 2C19 (Homo sapiens) (UniProt P33261). Nature of the assay: qHTS Assay for Inhibitors and Substrates of Cytochrome P450 2C19 (AID 899). Also: nearly all actives have a fitted effect of over 60% in size. Also: potency is read from the fitted curve at half-maximal effect. The method, boiled down:
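Luminescent read-out of luciferin formed from Luciferin-H EGE (10uM, equal to KM). Enzyme 5nM in 50mM KPO4; compound added, 10 min at 37C, then NADPH regenerating system for 60 min at 37C. Full inhibition defined by 57uM ketoconazole.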

For assay [17], the target named is Cytochrome P450 2C9 (Homo sapiens) (UniProt P11712). The assay can be described thus: qHTS Assay for Inhibitors and Substrates of Cytochrome P450 2C9 (AID 883). Also: nearly all actives have a fitted effect of over 60% in size. The method, boiled down: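 10nM CYP2C9 + 100uM Luciferin-H (=KM), 25mM KPO4; cpd 10 min 37C; NADPH regen, 60 min 37C; stop/detect with P450 Glo-Buffer 20 min; luminescence. Norm. to 57uM sulphaphenazole as full inhibition.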
Chain of Cytochrome P450 2C9 (Homo sapiens) (P11712 whole entry, looked up): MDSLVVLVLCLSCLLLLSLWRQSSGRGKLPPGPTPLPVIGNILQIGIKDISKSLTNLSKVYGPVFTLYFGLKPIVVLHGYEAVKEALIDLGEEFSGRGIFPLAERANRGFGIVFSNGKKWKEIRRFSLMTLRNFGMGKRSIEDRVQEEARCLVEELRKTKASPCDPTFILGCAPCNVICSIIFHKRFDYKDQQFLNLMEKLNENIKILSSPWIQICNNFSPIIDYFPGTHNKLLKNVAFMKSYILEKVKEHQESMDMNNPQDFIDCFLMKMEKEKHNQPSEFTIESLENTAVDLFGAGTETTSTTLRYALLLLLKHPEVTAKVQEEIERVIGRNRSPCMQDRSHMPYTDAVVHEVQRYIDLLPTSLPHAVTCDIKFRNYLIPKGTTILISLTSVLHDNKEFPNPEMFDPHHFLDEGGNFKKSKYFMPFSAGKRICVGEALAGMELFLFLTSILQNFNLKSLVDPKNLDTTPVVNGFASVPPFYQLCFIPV

Chain of Guanine nucleotide-binding protein G(i) subunit alpha-1 (Homo sapiens) (P63096 whole entry, looked up): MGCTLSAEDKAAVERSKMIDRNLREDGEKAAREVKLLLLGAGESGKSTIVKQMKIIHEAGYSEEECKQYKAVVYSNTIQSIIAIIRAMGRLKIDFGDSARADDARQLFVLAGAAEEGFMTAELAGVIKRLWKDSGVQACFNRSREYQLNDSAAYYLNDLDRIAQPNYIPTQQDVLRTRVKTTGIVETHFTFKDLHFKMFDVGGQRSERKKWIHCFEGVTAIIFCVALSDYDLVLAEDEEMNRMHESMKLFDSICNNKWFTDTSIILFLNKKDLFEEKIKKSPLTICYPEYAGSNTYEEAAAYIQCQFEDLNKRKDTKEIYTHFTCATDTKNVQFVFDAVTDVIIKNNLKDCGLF
Chain of Cytochrome P450 2C19 (Homo sapiens) (P33261 whole entry, looked up): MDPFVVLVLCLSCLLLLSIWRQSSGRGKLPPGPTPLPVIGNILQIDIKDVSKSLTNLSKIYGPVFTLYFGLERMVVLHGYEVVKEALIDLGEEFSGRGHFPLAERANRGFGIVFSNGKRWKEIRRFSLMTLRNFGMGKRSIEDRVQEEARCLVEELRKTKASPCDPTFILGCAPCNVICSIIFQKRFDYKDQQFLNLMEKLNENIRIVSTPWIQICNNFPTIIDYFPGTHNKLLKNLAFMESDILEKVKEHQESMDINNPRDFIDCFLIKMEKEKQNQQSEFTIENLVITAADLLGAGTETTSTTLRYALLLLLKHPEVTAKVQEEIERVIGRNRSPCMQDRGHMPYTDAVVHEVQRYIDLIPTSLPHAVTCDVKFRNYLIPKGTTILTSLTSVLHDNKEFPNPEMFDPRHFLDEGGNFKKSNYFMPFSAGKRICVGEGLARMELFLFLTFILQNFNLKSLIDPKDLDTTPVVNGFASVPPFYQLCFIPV
Chain of Pyruvate kinase (Leishmania mexicana) (Q27686 2-499 E452W): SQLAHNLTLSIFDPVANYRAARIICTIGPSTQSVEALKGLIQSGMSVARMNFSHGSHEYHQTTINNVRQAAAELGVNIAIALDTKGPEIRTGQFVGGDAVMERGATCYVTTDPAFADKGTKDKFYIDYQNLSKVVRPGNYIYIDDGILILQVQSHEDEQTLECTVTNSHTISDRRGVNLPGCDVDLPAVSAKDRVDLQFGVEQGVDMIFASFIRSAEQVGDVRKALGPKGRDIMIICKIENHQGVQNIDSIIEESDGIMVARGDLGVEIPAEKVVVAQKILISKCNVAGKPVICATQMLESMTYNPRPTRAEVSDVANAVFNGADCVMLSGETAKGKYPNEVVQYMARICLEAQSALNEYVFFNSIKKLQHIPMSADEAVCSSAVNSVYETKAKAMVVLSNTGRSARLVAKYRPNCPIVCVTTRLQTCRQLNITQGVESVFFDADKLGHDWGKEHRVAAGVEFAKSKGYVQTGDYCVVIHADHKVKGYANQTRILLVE

Consider `Cc1cc(CC(=O)O)n(C)c1C(=O)c1ccc(Cl)cc1`, for which the molecule was called inactive in [1], in assay [2], in assay [3] and in assay [5]. Moreover, the Potency result in [4], in assay [6], in assay [7] and in [8] was “inactive” in each case.
For `NC(=O)N/N=C/c1ccc([N+](=O)[O-])o1`, the molecule was classed as inactive in assay [1], in assay [2], in assay [3] and in assay [5]. Also, the Potency entry in [6], in [7] and in [8] was “inactive” in each case.
Turning to `CNCCCC1c2ccccc2C=Cc2ccccc21`, the call in [9], in [10] and in [15] was inactive. The Potency was 3.98 µM (active) in assay [11], 8.91 µM (active) in assay [12], 10 µM (active) in assay [13] and 0.398 µM (active) in assay [14].
For `CC12CCC(CC1)C(C)(C)O2`, the call in assay [1], in [2], in [3] and in assay [5] was inactive. Besides, the Potency entry in assay [4], in assay [6], in [7] and in assay [8] was “inactive” in each case.
As to `CCCCOC(=O)c1ccc(O)cc1`, the call in assay [1], in assay [2], in [3] and in assay [5] was inactive. The Potency entry in assay [4], in [7] and in [8] was “inactive” each time. Moreover, in assay [16], the Potency is 6.31 µM (active).
On to `CN(C)CCC=C1c2ccccc2CCc2ccccc21`, for which the call in [1], in assay [2], in [3], in assay [9], in assay [10] and in assay [15] was inactive. Moreover, the Potency entry in assay [4], in assay [6] and in assay [8] was “inactive” each time.
Turning to `CCCCCCCCCCCCOS(=O)(=O)O`, the molecule was called inactive in assay [1], in assay [2], in assay [3] and in [5]. In addition, the Potency result in assay [4], in assay [7] and in [8] was “inactive” in each case.
For `CN(C)CCCN1c2ccccc2CCc2ccccc21`, the outcome in [9], in assay [17], in [4], in assay [10], in assay [16] and in assay [15] was inactive. In addition, the Potency entry in assay [4] is “inactive”.
For the molecule `CC(=O)OCC(=O)[C@@]1(O)CC[C@H]2[C@@H]3CCC4=CC(=O)CC[C@]4(C)[C@H]3C(=O)C[C@@]21C`, the molecule was classed as inactive in assay [9] and in assay [15]. Further, in assay [4], the Potency entry was “inactive”.
As for `NC(=O)c1ncn([C@@H]2O[C@H](CO)[C@@H](O)[C@H]2O)n1`, the outcome in [1], in assay [2], in assay [3], in assay [9] and in [5] was inactive. For the same molecule, the Potency result in assay [14], in assay [7] and in [8] was “inactive” throughout.
For `COc1ccccc1O`, the call in assay [1], in assay [2], in [3] and in assay [5] was inactive. The Potency entry in assay [4], in assay [7] and in assay [8] was “inactive” in each case.
As for `COC(=O)C1=C(C)NC(C)=C(C(=O)OC)C1c1ccccc1[N+](=O)[O-]`, the call in [1], in [3], in assay [9] and in assay [15] was inactive. The Potency entry in [6] was “inactive”.
With `Nc1ccc(S(=O)(=O)Nc2nccs2)cc1`, the result in assay [1], in [2] and in assay [3] was inactive. For the same molecule, the Potency result in [17], in assay [4], in assay [6], in assay [7] and in [8] was “inactive” each time.
